BAZ2B inh: blocks human BAZ2B. Q9UIF8. AlphaScreen BAZ2B-H3K14Ac peptide displacement. AID 504333. hit rate 4.4% among 360,000. Potency, µM (top dose mostly 114 µM), actives largely listed as inhibitors; further: nearly all actives have a fitted effect of over 60% in size
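AlphaScreen displacement: compounds (up to 110uM) incubated 30 min at room temperature with a preformed 50 nM BAZ2B/50 nM biotinylated H3K14Ac peptide complex in PBS pH 7.4 with Tween-20. Donor and acceptor beads at 10 ug/mL final added, 20 min light-protected before reading.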
HP1b binding inh: inhibitors of HP1-beta chromodomain binding to methylated histone tails; P83916; hit rate 0.56% among 390,000; Potency, µM (highest dose often 114 µM), usual class: inhibitors; AlphaScreen HP1-beta / biotin-H3K9me3 peptide binding; further: nearly all actives have a fitted effect of over 70% in size
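Compound inhibition of the preformed complex between 50 nM HP1-beta and 50 nM biotinylated H3K9me3 peptide was read by AlphaScreen. Buffer was PBS pH 7.4 with 0.01% Tween-20. Incubations ran 30 min at room temperature, with 10 ug/mL donor/acceptor beads.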
JMJD2A Tudor: inhibitors of human JMJD2A Tudor domain; hit rate 4.4% among 390,000; Potency, µM (doses to about 114 µM), hits mostly inhibitors; AID 504339; O75164; AlphaScreen JMJD2A-Tudor / H3K4me3 peptide binding; further: nearly all actives have a fitted effect of over 50% in size
TDP1 inh: inhibitors of human tyrosyl-DNA phosphodiesterase TDP1. recombinant TDP1, AlphaScreen DNA substrate cleavage. Potency, µM (series often up to 130 µM), actives largely listed as inhibitors. hit rate 0.28% among 350,000; further: nearly all actives have a fitted effect of over 40% in size
Target sequence (Q9NUW8 whole entry, looked up): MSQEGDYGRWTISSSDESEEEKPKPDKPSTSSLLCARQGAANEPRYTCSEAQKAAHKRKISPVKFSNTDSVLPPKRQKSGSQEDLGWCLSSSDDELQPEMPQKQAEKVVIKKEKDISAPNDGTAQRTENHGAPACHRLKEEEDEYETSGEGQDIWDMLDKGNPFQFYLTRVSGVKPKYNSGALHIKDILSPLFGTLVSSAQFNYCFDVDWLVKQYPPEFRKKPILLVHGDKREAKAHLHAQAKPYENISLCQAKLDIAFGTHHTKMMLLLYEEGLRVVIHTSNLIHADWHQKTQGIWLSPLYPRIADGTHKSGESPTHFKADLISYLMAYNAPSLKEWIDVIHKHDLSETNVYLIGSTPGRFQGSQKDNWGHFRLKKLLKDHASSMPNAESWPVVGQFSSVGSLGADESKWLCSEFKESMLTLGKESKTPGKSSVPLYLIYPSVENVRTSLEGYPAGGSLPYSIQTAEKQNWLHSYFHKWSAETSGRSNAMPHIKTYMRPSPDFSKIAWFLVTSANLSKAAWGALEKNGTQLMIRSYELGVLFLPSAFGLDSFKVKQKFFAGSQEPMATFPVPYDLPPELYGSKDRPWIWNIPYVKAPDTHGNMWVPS
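Recombinant E. coli-expressed Tdp1 (1 nM) preincubated with compound 15 min at RT, then 5'-biotin/3'-phosphotyrosine-FITC DNA substrate (15 nM) added for 5 min. AlphaScreen beads (10 ug/ml) added, 10 min RT; tyrosine-FITC cleavage read as signal loss.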
Sfp inh: inhibitors of Bacillus subtilis Sfp phosphopantetheinyl transferase; Q9F4F7; Potency, µM, usual class: inhibitors; Biochemical Sfp PPTase activity, qHTS; hit rate 3.5% among 310,000;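 further: the enzyme is Sfp with the accession as filed and its product quenches rhodamine fluorescence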
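After 15 min at room temperature with compound, 15 nM Sfp received 5 uM rhodamine-CoA plus 12.5 uM BHQ-2-ybbR (50 mM Hepes pH 7.6, 10 mM MgCl2). Rate came from the fluorescence difference over 30 min, ex 525/em 598 nm.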
G9a inh: blocks human histone lysine methyltransferase G9a. hit rate 8.8% among 350,000. Potency, µM (titrated, usually from 102 µM), hits mostly inhibitors. G9a H3K9 monomethylation, AlphaScreen, 2 h. AID 504332; further: nearly all actives have a fitted effect of over 75% in size
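AlphaScreen read-out: biotin-H3K9 peptide (500 nM) methylation by 20 nM enzyme with 20 uM SAM, 2 h at room temperature after 15 min compound preincubation; anti-monomethyl H3K9 antibody plus donor/acceptor beads, 10 min dark.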
A number is an active result; . = inactive; ? = inconclusive; / = no result shown; [ ] = remark or other dose. Compounds with a hit are over-represented: about 12% of the library has one in this group of screens. The call rests on the fitted dose curve; in most records, active means well fitted curve in the direction sought with a large enough effect; inconclusive means small, poorly fitted or top-dose-only effect, or another doubt; inactive means no such curve, though single readings can be large; an effect the other way counts as inactive or inconclusive.

SMILES	BAZ2B inh	HP1b binding inh	JMJD2A Tudor	TDP1 inh	Sfp inh	G9a inh
COc1ccccc1C(=O)COC(=O)c1nc2nc(C)cc(C)n2n1	.	.	.	.	/	.
O=C(Oc1oc(-c2ccco2)nc1C=Nc1ccccc1)c1ccoc1	.	.	.	.	20µM	7.1µM
CC(C)(C)c1ccc(-n2ncc3c2CCCC3NC(=O)C2(C(N)=O)CC2)cc1 (centres undefined)	.	.	.	.	.	.
O=Cc1sc([O-])nc1-[n+]1ccc2ccccc2c1	.	.	.	.	.	.
CCn1c(N)c(C(=O)NCc2cccnc2)sc1=S	.	.	.	.	.	.
O=C(NNC(=O)c1ccc(S(=O)(=O)N2CCCC2)cc1)c1ccc(Br)cc1	.	.	.	.	/	.
CC1CCN(CCCCOc2ccccc2F)CC1	50.1µM	.	10µM	/	.	.
CCCCn1c(N)c(N(CC(C)C)C(=O)COC(=O)c2ccccc2NCCO)c(=O)[nH]c1=O	70.8µM	.	.	.	/	3.98µM
CC(C)CC(N)C(=O)NC(C)C(=O)O (centres undefined)	/	/	/	.	.	/
COc1ccc(N2C(=O)CC(Sc3nnnn3-c3ccc(F)cc3)C2=O)cc1 (centres undefined)	.	.	.	.	16µM	?
Cc1ccc(CN(Cc2ccco2)C(=O)COc2ccccc2C)cc1	.	.	.	.	/	.
COC(=O)C1=C(C)N(Cc2ccccc2)C(=NCc2ccc(OC)cc2)N[C@H]1c1cccc(F)c1	?	.	?	/	.	79µM
CC[C@@]1(c2ccccc2OC)C(=O)N(C(=O)OC)N1C(=O)OC	.	.	.	/	.	/
Cc1nn(Cc2ccccc2)c2c1C(c1cccc(Cl)c1)C(C#N)=C(N)O2 (centres undefined)	?	.	?	.	.	50.1µM
COc1ccc(Cc2nnc(N/N=C(\C)c3ccccc3)[nH]c2=O)cc1OC	35µM	.	.	.	.	/
O=C(CN1CCN(S(=O)(=O)c2ccc(Br)s2)CC1)N1CCCCC1	.	.	.	.	/	.[2.33 µM]
c1ccc(OCCCCN2CCOCC2)cc1	.	.	.	.	.	.
O=[N+]([O-])c1cccnc1Sc1n[nH]c(-c2ccc(Cl)cc2)n1	.	.	.	.	.	/
Cc1ccc(OCc2nc3ccccc3n2Cc2ccccc2Cl)cc1	.	.	.	/	/	.
COc1ccc(N2C(=O)C3CC(C)=C(C)CC3C2=O)c(OC)c1 (centres undefined)	.	.	.	.	.	.
CCOc1ccccc1CNC(=O)CCNS(=O)(=O)c1ccc2[nH]c(=O)oc2c1	.	.	.	.	.	.
Cc1ccc(C(C)C)c(OCC#CCN2CCOCC2)c1	50.1µM	?	22.4µM	/	?	7.94µM
COC(=O)C/C=N/N=C1/NC(=O)/C(=C/C(=O)O)S1	.	.	50µM	/	?	45µM
COc1ccc(-n2c(=O)[nH]cc(C(=O)Nc3ccc4c(c3)OCCO4)c2=O)cc1OC	.	.	.	.	.	?
CC1CCCN(C(=O)C2CCN(c3ncnc4c3nc3n4CCCCC3)CC2)C1 (centres undefined)	.	.	.	.	.	.
SMILES	BAZ2B inh	HP1b binding inh	JMJD2A Tudor	TDP1 inh	Sfp inh	G9a inh
Cc1ccsc1/C=N/n1cnnc1	.	.	.	.	.	.
Cc1ccc(SCCC(=O)OC(C(=O)NC(N)=O)C(C)C)cc1 (centres undefined)	.	.	11µM	.	.	?
O=C(OCc1ccccc1)N1CCC2CC1c1cc(-c3ccccc3)ccc12 (centres undefined)	/	.	.	/	/	/
O=c1[nH]c(/C=C\c2cccs2)nc(O)c1[N+](=O)[O-]	.	.	?	.	.	?
CCc1nnc(N/N=C/c2c(C)[nH]c3ccccc23)n1N	44.7µM	.	.	.	8.91µM	17.8µM
Cc1cccc(Oc2ccc3c(c2)Oc2ccccc2NC3=O)c1	50.1µM	.	50.1µM	/	/	.
Cc1ccccc1CN1C(=O)c2ccccc2S(=O)c2ccc(C(=O)NCc3ccc(Cl)cc3)cc21 (centres undefined)	.	.	.	.	/	.
Cc1cccc(C)c1NS(=O)(=O)c1ccc2c(c1)[C@H]1C=CC[C@H]1[C@@H](c1ccc(Cl)cc1)N2	.	.	.	/	/	3.55µM
Cc1nc2ccc(S(=O)(=O)N(C)CC(=O)NCc3ccc(N(C)C)cc3)cc2s1	?	.	?	.	.	50µM
CCCCCCCC1=CC2=CC(=O)C(C)(OC(C)=O)C(=O)C2=CN1CCc1ccccc1 (centres undefined)	?	/	/	.	.	40µM
CCC(=O)Nc1ccc(C(=O)CN2CCC(C)CC2)cc1	.	/	/	.	.	10µM
CC(C)C(OC(=O)c1nsc(Cl)c1Cl)C(=O)NC1CCCCC1 (centres undefined)	.	.	.	.	.	.
Nc1ccc(N=Nc2ccccc2)c2ccccc12	11µM	.	35µM	.	.	10µM
Cn1ncc2c(O/N=C(\N)c3ccc(C(F)(F)F)cc3)ncnc21	.	.	.	.	.	.
COc1ccccc1CN(Cc1cc2cc(C)cc(C)c2[nH]c1=O)Cc1nnnn1CC1CCCO1 (centres undefined)	.	.	.	.	.	.[12.7 µM]
CCc1cccc(NC(=S)N(CCOC)C(C)c2ccco2)c1 (centres undefined)	.	.	.	.	56µM	.[12.7 µM]
O=[N+]([O-])c1cccc(C2Nc3cccc4cccc(c34)N2)c1	35µM	?	50µM	.	45µM	16µM
O=c1cnc2cnc(Nc3ccccc3)nc2n1CCc1ccccc1	/	/	/	/	.	.[0.501 µM]
O=C1CC(c2ccccc2)CC(=O)C1CS(=O)(=O)c1ccccc1 (centres undefined)	.	.	.	.	.	3.2µM
COCCCNc1oc(/C=C/c2cc(OC)c(OC)c(OC)c2)nc1C#N	.	.	.	.	/	.
CSc1nnc(NC(=O)c2cccc(S(=O)(=O)N3CCOCC3)c2)s1	.	.	.	.	.	.
CC(NC(=O)COC(=O)c1cc([N+](=O)[O-])ccc1N1CCOCC1)c1ccc(F)cc1 (centres undefined)	50.1µM	.	?	.	/	?
COc1ccc(OC)c(/C=N/NC(=O)CN2CCSCC2)c1	56µM	?	5.6µM	.	.	?
O=C(N/N=C/c1cccc2cccnc12)c1ccccc1O	7.1µM	.	7.9µM	/	.	.
Cc1ccc(C(=O)N2CCN(c3ccc([N+](=O)[O-])cc3)CC2)o1	.	.	.	/	.	.
O=C(COC(=O)c1cccnc1Cl)NCc1ccco1	/	.	.	40µM	.	.

Assay outcomes as filed in PubChem BioAssay.
